Test systems include NCI-H23 lung; NCI-H226 lung; NCI-H322M lung; HOP-62 NSCLC; NCI-H460 lung; HOP-92 NSCLC; NCI-H522 lung; A549/ATCC NSCLC; 786-0 renal; COLO 205 colon.
Common to all, as to test: NCI-60 one-dose screen, 48 h (100 = growth as untreated, 0 = no growth, -100 = all killed)
What all share (settings): 10 µM unless noted

The panel holds about 83,000 compounds, 20% with a hit somewhere; the sample as a whole holds those more often.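 Compound tested at a single concentration for 48 hours in 96-well plates; a percent growth value below 10 was scored as active.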 Unmarked numbers belong to inactive results. Calls of active or inactive are those of the source.

In the case of `Cc1cccc(NC(=O)Nc2ccc(-c3ccc4c(c3)NC(=O)/C4=C\c3ccc[nH]3)cc2)c1`, the growth in the test on NCI-H23 lung was 61.6%; with NCI-H226 lung, 85.5%; with NCI-H322M lung it was 89.8%; with HOP-62 NSCLC, 89.8%; with NCI-H460 lung it was 26.3%; in the test with HOP-92 NSCLC it was 127%. Also, the growth was 85.3% with NCI-H522 lung, 83.6% in the test with A549/ATCC NSCLC, 103% in the test on 786-0 renal and 96.3% with COLO 205 colon.

Take `O=C1Nc2cc(-c3ccc(NC(=O)C4CC4)cc3)ccc2/C1=C/c1ccc[nH]1`: the growth was 61.3% in the test with NCI-H23 lung; 101% in the test on NCI-H226 lung; 86.2% with NCI-H322M lung; 104% with HOP-62 NSCLC; 61.4% in the test on NCI-H460 lung; 129% with HOP-92 NSCLC. Further, the growth was 92.5% in the test on NCI-H522 lung, 107% in the test on A549/ATCC NSCLC, 105% in the test on 786-0 renal and 117% with COLO 205 colon.

As to `COc1cc2c(c(OC)c1OC)CCC(c1cccc(NC(=O)c3cccc(Br)c3)c1)O2` (stereo not given), the growth in the test on NCI-H23 lung is 95.1%; with NCI-H226 lung, 93.7%; in the test with NCI-H322M lung, 98.5%; in the test with HOP-62 NSCLC, 99.8%; with NCI-H460 lung it was 100%; in the test with HOP-92 NSCLC, 94%. For the same molecule, the growth was 81% with NCI-H522 lung, 81.2% in the test with A549/ATCC NSCLC, 93.7% in the test with 786-0 renal and 98.3% in the test with COLO 205 colon.

As for `O=C(c1nc2ccccc2[nH]1)C1C(c2ccc(Br)cc2)C2CC3CCCC[C@H]3N2[C@@]12C(=O)Nc1cc(Cl)ccc12` (stereo not given in full), the growth was 54.5% in the test with NCI-H23 lung; 51.8% in the test with NCI-H226 lung; 56.1% in the test with NCI-H322M lung; 62.4% with HOP-62 NSCLC; 16.8% in the test on NCI-H460 lung; 52.1% in the test with HOP-92 NSCLC. Also, the growth in the test with NCI-H522 lung was 59.1%; in the test on A549/ATCC NSCLC, 33%; in the test on 786-0 renal, 42%; in the test on COLO 205 colon it was 21.8%.

With `O=C(/C=C/c1ccc(F)cc1)c1ccc(NC(=O)N2CCN(c3cc4c(cc3F)c(=O)c(C(=O)O)cn4C3CC3)CC2)cc1`, the growth was 92.8% in the test on NCI-H23 lung; 96.1% in the test with NCI-H226 lung; 100% in the test on NCI-H322M lung; 98% in the test with HOP-62 NSCLC; 82.9% in the test with NCI-H460 lung; 88.5% in the test on HOP-92 NSCLC. The growth is 87% with NCI-H522 lung, 102% in the test with A549/ATCC NSCLC, 92.4% in the test with 786-0 renal and 115% with COLO 205 colon.

`NC(=NCc1ccccc1)C(N=Nc1ccccc1)C(=O)NCc1ccccc1` (stereo not given): the growth with NCI-H23 lung was 65.3%; in the test with NCI-H226 lung, 109%; with NCI-H322M lung, 101%; with HOP-62 NSCLC it was 92.2%; in the test with NCI-H460 lung, 50.1%; in the test with HOP-92 NSCLC, 99%. The growth with NCI-H522 lung was 63.4%; in the test on A549/ATCC NSCLC it was 1.29% (active); in the test on 786-0 renal, 92.4%; with COLO 205 colon it was 79.5%.

`O=C(Nc1ccc(NC(=O)c2cc(=O)[nH]c3ccccc23)cc1)Nc1cccc(Cl)c1`: the growth was 87.9% in the test on NCI-H23 lung; 70% in the test with NCI-H226 lung; 80.2% in the test on NCI-H322M lung; 66.2% in the test on HOP-62 NSCLC; 86.3% in the test with NCI-H460 lung; 81.1% with HOP-92 NSCLC. The growth in the test on NCI-H522 lung was 84.6%; in the test with A549/ATCC NSCLC, 93.5%; with 786-0 renal, 98.3%; in the test on COLO 205 colon, 90.1%.

Turning to `Cn1nc(CC#N)c2c(=N)n(N)cnc21`, the growth was 104% in the test on NCI-H23 lung; 108% with NCI-H226 lung; 118% in the test with NCI-H322M lung; 101% with HOP-62 NSCLC; 102% in the test with NCI-H460 lung; 98.8% in the test on HOP-92 NSCLC. For the same molecule, the growth is 110% with NCI-H522 lung, 113% with A549/ATCC NSCLC, 123% in the test with 786-0 renal and 105% in the test on COLO 205 colon.

`COc1ccccc1/C=C1\Oc2cc(OCCN3CCCC3)ccc2C1=O`: the growth was 82.8% with NCI-H23 lung; 85.3% with NCI-H226 lung; 99.8% in the test with NCI-H322M lung; 96.4% in the test on HOP-62 NSCLC; 84.6% in the test on NCI-H460 lung; 59.5% with HOP-92 NSCLC. Also, the growth with NCI-H522 lung is 89.8%; in the test on A549/ATCC NSCLC, 95.3%; in the test on 786-0 renal, 82.5%; with COLO 205 colon, 95.4%.

Consider `Cc1c(C(=O)NCCC(=O)NO)sc2ncnc(Nc3ccc(F)c(Cl)c3)c12`, for which the growth in the test with NCI-H23 lung was 101%; in the test with NCI-H226 lung, 104%; in the test with NCI-H322M lung, 108%; in the test with HOP-62 NSCLC, 105%; in the test with NCI-H460 lung, 100%; in the test on HOP-92 NSCLC, 118%. For the same molecule, the growth was 95.6% with NCI-H522 lung, 104% in the test with A549/ATCC NSCLC, 105% in the test on 786-0 renal and 117% in the test on COLO 205 colon.

On to `COc1cc(/C=C\c2cc(/C=C\c3ccc(O)c(OC)c3)n(C(=O)COc3ccccc3)n2)ccc1O`, for which the growth with NCI-H23 lung was 1.6% (active); in the test on NCI-H226 lung it was 9.96% (active); in the test with NCI-H322M lung, 30.8%; in the test on HOP-62 NSCLC it was 8.39% (active); with NCI-H460 lung, 7.6% (active); in the test on HOP-92 NSCLC it was 14.4%. Further, the growth in the test with NCI-H522 lung was -39.3% (active); with A549/ATCC NSCLC, 8.68% (active); with 786-0 renal it was 1.27% (active); in the test with COLO 205 colon, 79.3%.

`CCNC(=O)Oc1ccc(/C(=C(\C)c2ccccc2)c2ccc(OCCN3CCCCC3)cc2)cc1`: the growth with NCI-H23 lung was 73.6%; in the test with NCI-H226 lung, 92.2%; with NCI-H322M lung it was 82.7%; in the test on HOP-62 NSCLC, 59.4%; with NCI-H460 lung it was 49.3%; in the test with HOP-92 NSCLC it was 73.4%. Further, the growth in the test with NCI-H522 lung is 93.4%; in the test with A549/ATCC NSCLC, 56%; with 786-0 renal, 16.4%; with COLO 205 colon, 6.41% (active).

Take `Nc1n[nH]c2cccc(C#Cc3cccc(C(=O)Nc4cc(CN5CCOCC5)cc(C(F)(F)F)c4)c3)c12`: the growth in the test on NCI-H23 lung was 38.4%; in the test on NCI-H226 lung, 26.7%; with NCI-H322M lung it was 62.1%; in the test with HOP-62 NSCLC, 38.7%; in the test with NCI-H460 lung, 26.6%; with HOP-92 NSCLC, -7.48% (active). Moreover, the growth with NCI-H522 lung is 39.3%; in the test on A549/ATCC NSCLC, 42.4%; in the test on 786-0 renal, 63.8%; with COLO 205 colon, 14.6%.

Source of the values: PubChem BioAssay (NCI).
